# According to the supplement of paper PMC3334620:
# In all, about 33,000 sequences were measured (“E-score (-0.5 to 0.5)”: median about -0.016, highest 2% from about 0.3 on). This excerpt belongs to a sample that is enriched for the highest values.
# Target: T1, Yer184c (UniProt P39961)
# T1 sequence: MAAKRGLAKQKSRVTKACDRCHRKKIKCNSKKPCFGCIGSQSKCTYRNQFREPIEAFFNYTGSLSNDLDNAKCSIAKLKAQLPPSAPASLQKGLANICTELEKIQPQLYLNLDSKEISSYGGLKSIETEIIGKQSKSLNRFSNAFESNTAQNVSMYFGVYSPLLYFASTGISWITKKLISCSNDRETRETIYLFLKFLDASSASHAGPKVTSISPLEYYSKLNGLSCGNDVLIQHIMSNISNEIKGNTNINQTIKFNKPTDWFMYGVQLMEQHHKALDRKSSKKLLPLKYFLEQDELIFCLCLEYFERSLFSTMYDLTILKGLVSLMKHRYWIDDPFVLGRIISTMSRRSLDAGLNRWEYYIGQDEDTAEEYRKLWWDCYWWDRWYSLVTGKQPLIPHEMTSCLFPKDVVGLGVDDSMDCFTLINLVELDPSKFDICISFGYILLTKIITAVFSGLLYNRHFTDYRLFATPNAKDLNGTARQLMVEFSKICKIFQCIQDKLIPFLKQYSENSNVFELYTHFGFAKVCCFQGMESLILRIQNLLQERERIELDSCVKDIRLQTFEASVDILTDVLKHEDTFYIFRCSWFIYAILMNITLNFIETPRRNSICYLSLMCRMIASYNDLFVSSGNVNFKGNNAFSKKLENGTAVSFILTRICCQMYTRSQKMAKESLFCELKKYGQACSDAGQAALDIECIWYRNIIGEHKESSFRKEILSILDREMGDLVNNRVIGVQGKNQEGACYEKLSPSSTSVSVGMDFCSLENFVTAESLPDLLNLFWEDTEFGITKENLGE
# Assay: PBM E-score (8-mer binding enrichment) (E-score (-0.5 to 0.5)); higher = stronger / more preferred TF binding
# Conditions: protein concentration: 100 nM; construct: GST-full length
# In short: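 For each ungapped eight-base word taken together with its reverse complement, the Universal PBM Analysis Suite assigned an E-score. Binding data came from GST-tagged yeast transcription factors, applied at about 100-200 nM, on universal all-10-mer Agilent arrays made double-stranded by primer extension. Fluorescent anti-GST marked bound protein, and scans were normalised with masliner.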
row,Sequence,PBM E-score
1,ATCCGTAC,0.195
2,GCCCGTGA,-0.132
3,GCAATAGA,-0.0314
4,ATTTCGTC,-0.0283
5,GCGAGCGC,0.0998
6,ATGCTATG,-0.117
7,CGGCGATC,0.312
8,CCCGGACA,0.283
9,ACATCTCC,0.128
10,GCGGCGAA,0.27
11,TCAGCAAA,0.158
12,ATCTCCGG,0.435
13,AGCCGAAG,0.14
14,GGCCGAAA,0.398
15,ATAAATTG,0.254
16,AAGCGCTA,0.0496
17,CACTCCGA,0.0993
18,ATGCTAAA,0.0332
19,CCGGCTCG,0.339
20,AGTGCACT,0.067
21,AAGGGCCC,-0.28
22,AGATTAGG,-0.068
23,AACCGGCA,0.238
24,ACCGGCAG,0.0457
25,AGAGAGTG,-0.158

row,Sequence,PBM E-score
1,CACGGCAA,0.199
2,CCCGTTAA,-0.0453
3,CGCCGGGA,0.312
4,ATCGGATA,0.369
5,AAAGGCAT,0.141
6,CCTTACCG,0.114
7,GCCCATCC,-0.224
8,CTGGGTTA,-0.115
9,TCGGACAA,0.378
10,CGGCAAGA,0.317
11,AAGGAAAC,0.0646
12,AAATTATA,0.205
13,CAGGTATA,-0.163
14,CAACCGAC,0.238
15,CAGATCCC,-0.21
16,CAATCCGC,0.095
17,ACGGTAAG,-0.00751
18,AACGATAA,0.0408
19,ACGGCGCG,0.232
20,GGAGTAAA,0.134
21,CTCCCGGA,0.243
22,CATCGGCC,0.115
23,GCTCGGCA,0.288
24,TCGCTAAA,0.0346
25,ATCGGTCC,0.0402

row,Sequence,PBM E-score
1,TTATTAAA,0.233
2,ATCTCGGC,0.37
3,CGGCGGTA,0.348
4,GGCTATCA,0.131
5,CTCGGAAA,0.289
6,CATTCGAG,-0.0644
7,AGGTTAAC,-0.037
8,CAATCCGA,0.184
9,ATAGATCA,0.216
10,ACGGACCG,0.193
11,CAGGATAA,-0.0581
12,AGCCGGCC,0.333
13,CCAAAGCC,-0.0564
14,GCCGGGGA,0.0977
15,AGATTCCT,-0.215
16,CAGTCGCG,-0.189
17,ATCGGCCC,0.113
18,CCGAATTC,0.334
19,TACCCGGA,0.354
20,CCGGTCCA,0.0407
21,CCGGTTGA,0.321
22,TCGGATCA,0.31
23,GCTTCGCA,-0.163
24,AATATATA,0.267
25,CTTACTGC,-0.0955

row,Sequence,PBM E-score
1,GGGACGAA,0.0852
2,CGTGCTGC,-0.0543
3,CATGCCTA,-0.261
4,ATATGAAT,0.156
5,ACCATTCA,0.00717
6,CCGGATCG,0.352
7,AACGGAAC,0.333
8,AGCTGAGG,-0.11
9,ATAATATG,0.132
10,ACCTGCTA,-0.00094
11,GCCGGAGA,0.29
12,CGGATATA,0.389
13,CGGAAATA,0.424
14,CTCGAAAA,-0.0323
15,GCTGTGCC,-0.0243
16,CATAAAAA,0.252
17,GCCGAGGA,0.335
18,GTTCCACA,-0.0536
19,AATATATG,0.153
20,ACTTGCCG,0.142
21,ATGACCTG,-0.0827
22,ACACTGCT,-0.244
23,ATATATTG,0.0957
24,AACCCGGG,0.325
25,CAACCGGC,0.323

row,Sequence,PBM E-score
1,GACAAAAC,0.0933
2,AGGCGATA,-0.12
3,TGACTACA,-0.022
4,ATAGAAAT,0.318
5,ACCGTTGG,-0.244
6,CGTTGTTC,-0.00041
7,AGTATCCG,0.332
8,ATGCTCTC,-0.0198
9,ATAGCCGG,0.388
10,CCAGCGGG,0.134
11,ACGGAAGC,0.274
12,CCGAGCCG,0.352
13,GGCCCGGA,0.301
14,CCACAGTA,-0.1
15,ATACGCTA,0.0126
16,GCCGGTAC,0.229
17,TAAAGCGA,0.0559
18,ATCGGCGA,0.128
19,CGTCCCGA,0.0521
20,CGTGGCAA,-0.0803
21,ACTCGGCG,0.325
22,CTAAATTA,0.202
23,GAAAGAGC,-0.0552
24,GTTGCCGA,0.373
25,CCGAACCG,0.329

row,Sequence,PBM E-score
1,AGAGTTTC,-0.0656
2,CGCAACGA,0.0385
3,CTCCGGTC,0.248
4,ATCCGAAT,0.419
5,ATTGCGGC,0.0068
6,CCATTTCC,0.13
7,CCACAAGC,-0.273
8,AACATCCC,0.141
9,AATTAATT,0.0189
10,ACCGAAGA,0.344
11,AGGAACAG,-0.19
12,CCGGACCA,0.297
13,CCGAACGA,0.245
14,CGGAGTAA,0.313
15,ATTTCCGA,0.359
16,CGGAATAC,0.353
17,GAGTCGTA,-0.0554
18,GCAGCAGC,-0.0995
19,AAAGTTAT,0.134
20,GTCCTGCA,-0.122
21,TACCGAAA,0.204
22,ATGGTACG,0.0122
23,CGGCACTC,0.124
24,CGATATTC,0.155
25,CGGGGAAA,0.15

row,Sequence,PBM E-score
1,GAACTTGC,0.0842
2,TACGCCGA,0.237
3,AGTTTTAA,0.159
4,ATTTTTTA,0.274
5,TAGATGGA,-0.162
6,ACGTGCCG,0.233
7,GGGATATA,0.0967
8,CCTGCATA,-0.105
9,CCGGCGCG,0.305
10,CGAGGTTC,0.116
11,GAGGTGCC,0.0277
12,AACGCCGA,0.415
13,ATAAAAAC,0.305
14,ACCACACG,-0.164
15,CACACTGC,-0.155
16,TCCGAGAA,0.324
17,CTATTTAA,0.0903
18,AAAACTTA,0.245
19,AAGGCTTC,-0.0592
20,TCCCCGGA,0.224
21,ATTTCCTG,0.186
22,GCGGATTA,0.0175
23,CTTCCGCC,0.024
24,GACCGGAA,0.232
25,CAATAGAG,-0.242

row,Sequence,PBM E-score
1,CACAAGCC,-0.0115
2,AGGAACCG,0.179
3,CATGGAGC,-0.175
4,ATAAAAAA,0.289
5,ACGGGCTG,-0.045
6,ATCCCCGG,0.185
7,CCGCCAAA,0.14
8,GGGCCGAA,0.243
9,CCAGGGTA,-0.174
10,AGATCTAA,0.0189
11,CATCGGAC,0.174
12,ATGATAAA,0.271
13,ATTTAGTA,0.328
14,AATAATAG,0.00819
15,GTAAGGCA,-0.206
16,CGCATGAA,0.0183
17,CGGAACCC,0.279
18,CTCTTTCC,-0.089
19,CCCGAGAA,0.234
20,AACGGCCG,0.3
21,CGGATCAA,0.318
22,GCCGAACA,0.329
23,CCGGGCCG,0.429
24,TGGAACAA,0.195
25,CCTCGGAA,0.28

row,Sequence,PBM E-score
1,ATGCCGTC,0.0209
2,AACCGAAT,0.199
3,GGCCTCCA,-0.0306
4,GCGAAATA,0.206
5,ACCTTGCA,-0.197
6,GCCAAAAA,0.234
7,CGACTAAG,-0.0168
8,CTTAGCAA,0.0294
9,CCGGAAGG,0.28
10,AGAATTTA,0.121
11,ACGGATCA,0.248
12,ATACTCTG,0.006
13,GGTGGGAC,-0.349
14,ATGCGTGA,0.0231
15,CCCGAACC,0.0911
16,CCGGCTCA,0.362
17,AGTATATG,0.0296
18,CTAGAACC,-0.00303
19,ATAATAAA,0.276
